TDP1 cell noCPT = qHTS for Inhibitors of human tyrosyl-DNA phosphodiesterase 1 (TDP1): qHTS in cells in absence of CPT. Potency, µM (series often up to 46.2 µM), inactives show top-dose activity change, negative = growth inhibition, usual class: inhibitors. AID 686978, 2013. DT40 Tdp1-/- hTDP1 cells, no CPT, ATP luminescence, 48 h. 420,000 compounds, 15% hits; also: nearly all actives have a fitted effect of over 55% in size
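No-CPT arm: Tdp1-/-;hTDP1 DT40 cells (400/well) plus compounds, incubated ≥48 hr at 37 °C. Readout CellTiter-Glo luminescence.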
HT1080-NT tox = kills 2HG-producing HT-1080-NT fibrosarcoma cells; 360,000 compounds, 1.6% hits; Potency, µM (top dose mostly 46.1 µM), for inactives: at the top dose activity, negative = less viability, most hits filed as cytotoxic; AID 686970; HT-1080-NT fibrosarcoma viability, CellTiter-Glo ATP luminescence, 48 h;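 also: NT is the 2HG producing partner of a matched IDH1 knockdown line; 0% = DMSO-treated cells and -100% = media-only wells without cells; nearly all actives have a fitted effect of over 55% in size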
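A 48-hour cytotoxicity screen used HT-1080-NT cells plated 2 hours before compound delivery. ATP-based CellTiter-Glo luminescence measured viability, normalized to DMSO and no-cell controls.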
TDP1 cell CPT = growth inhibition of DT40 Tdp1-/-;hTDP1 cells with camptothecin (screen for TDP1 inhibitors) | chicken DT40 Tdp1-/-;hTDP1 cells + 20 nM CPT, ATP luminescence, 48 h | AID 686979 | 420,000 compounds, 12% hits | Potency, µM (highest dose often 46.2 µM), inactives show at the top dose activity change, negative = growth inhibition, hits mostly inhibitors; also: nearly all actives have a fitted effect of over 55% in size
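Cell growth measured by CellTiter-Glo luminescence after a minimum 48 h, 37 C compound exposure with 20 nM CPT in Tdp1-knockout DT40 cells stably expressing hTDP1, seeded 400/well; qHTS titration format.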
KB-3-1 cytotox = kills parental KB-3-1 adenocarcinoma cells; KB-3-1 viability, CellTiter-Glo ATP luminescence, 72 h; Potency, µM (series often up to 46.1 µM), most hits filed as cytotoxic; 400,000 compounds, 1.4% hits; AID 1347075; also: nearly all actives have a fitted effect of over 60% in size
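Screening of KB-3-1 cells (DMEM, 10% FBS, phenol-red free) ran from lowest to highest compound concentration; after 72 h at 37 °C viability was read luminescently and curves fitted.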
HT1080 IDH1KD tx = HT-1080 IDH1 knockdown cell toxicity (counter line); HT-1080 IDH1 knockdown viability, ATP luminescence, 48 h; Potency, µM (top dose mostly 46.1 µM), for the others: at the highest dose activity, negative = toxicity, most hits filed as cytotoxic; 360,000 compounds, 2% hits;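 also: 0% = DMSO wells and -100% = cell-free medium wells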
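In this qHTS, HT-1080 cells depleted of IDH1 are exposed for 48 h at 37 °C to compound titrations. Toxicity is scored from CellTiter-Glo luminescence, with DMSO as full viability and medium alone as none.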
KB-V1 MDR tox = kills drug-selected multidrug resistant KB-V1 cells; KB-V1 MDR cells viability, CellTiter-Glo, 72 h; Potency, µM (doses to about 46.1 µM), most hits filed as cytotoxic; 400,000 compounds, 3.4% hits; AID 1347076; also: nearly all actives have a fitted effect of over 60% in size
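In this primary screen, KB-V1 cells overexpressing P-gp are incubated with library compounds (lowest to highest concentration) for 72 h at 37 degrees C before a luminescent ATP viability read.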
The depositor's hits bear a star; i = inactive; ? = inconclusive; . = not tested or not shown; [ ] = remark or other dose. Only some compounds are listed: those with a hit (about 19% of all), similar ones and a draw of the others. Calls follow the shape of the dose curve; as a rule, active = well fitted curve in the direction sought with a large enough effect; inconclusive = small, poorly fitted or top-dose-only effect, or another doubt; inactive = no such curve, though single readings can be large; an effect the other way counts as inactive or inconclusive. Unless noted, % is scaled to controls: 0 for no effect and ±100 for the full control effect; potency is read from the fitted curve at half-maximal effect.

SMILES	TDP1 cell noCPT	HT1080-NT tox	TDP1 cell CPT	KB-3-1 cytotox	HT1080 IDH1KD tx	KB-V1 MDR tox
CCC(=O)N1CCc2cc(Br)cc(S(=O)(=O)N3CCC(C(=O)Nc4ccccc4CC)CC3)c21	?	.	?	i	.	i
Cc1cccc(-c2noc(CCC(=O)NCc3ccccc3)n2)c1	-6%	-7%	-21%	i	-2%	i
COc1ccc(-c2cc(C(=O)N3CC4(C)CC3CC(C)(C)C4)no2)cc1 (configuration not stated)	?	8%	?	?	0%	i
N#Cc1c(NC(=O)C2CC(c3ccccc3O)=NO2)sc2c1CCC2 (configuration not stated)	?	0%	-2%	i	-7%	21µM*
Cn1ncc2c(Nc3ccccc3Cl)nc(Nc3ccccc3Cl)nc21	?	?	-5%	i	?	i
CC1(C)CC(=O)C2=C(C1)OC(N)=C(C#N)C21C(=O)N2CCCc3cccc1c32 (configuration not stated)	-10%	12%	-11%	i	0%	i
O=[N+]([O-])c1ccc(NN=Cc2ccco2)nc1	-28%	-5%	3%	i	-23%	i
O=C(Nc1ccc(Cl)cc1)N(Cc1cccs1)Cc1cccs1	?	?	18µM*	i	?	?
O=C(Cn1cnc2c(nnn2Cc2ccc(Cl)cc2)c1=O)N1CCN(c2ccccc2)CC1	21µM*	-7%	18µM*	i	-20%	i
Cc1ccc(-c2nc3cc(C)c(Br)c(C)n3c2CC2CCCCC2)cc1	13µM*	2%	?	?	-17%	i
CN(C)c1ccc(NS(=O)(=O)c2cc3c4c(c2)CC(=O)N4CCC3)cc1	?	3%	?	i	-2%	i
CC(C)NC(=O)CN1C(=O)C(=O)c2ccccc21	-14%	0%	-25%	i	2%	i
COc1ccc(-c2cnc(C)o2)cc1S(=O)(=O)Nc1ccc(C)c(N(C)C)c1	-8%	.	3%	i	.	i
COc1ccc(CCNCc2ccc(OCc3ccccc3)cc2)cc1	?	?	?	i	18µM*	i
Cc1cccc(C)c1NC(=O)CN1CCN(CCCC(c2ccc(F)cc2)c2ccc(F)cc2)CC1	5.8µM*	?	7.3µM*	i	12%	?
Cn1c(=O)c2c(nc(NCc3ccccc3)n2CC(=O)NCc2ccccc2)n(C)c1=O	-28%	11%	4%	i	9%	i
O=C(NCC(=O)N1CCN(c2ccccc2O)CC1)c1cccs1	-24%	0%	-4%	i	-12%	i
O=C(NCc1ccccc1)NC1(C(=O)N2CCOCC2)CCCCC1	-3%	11%	0%	i	17%	i
CC1CCCCC12NC(=O)N(CC(=O)OCC(=O)c1ccc(OC(F)F)cc1OC(F)F)C2=O (configuration not stated)	-2%	5%	-22%	i	-1%	i
Cc1ccccc1Nc1nc(N)nc(CN2CCN(C(=O)c3ccccc3)CC2)n1	3%	-15%	-7%	i	-2%	i
O=C(N/C(=C\c1ccccc1)C(=O)N1CCOCC1)c1ccccc1Br	3%	8%	4%	i	2%	i
COc1ccc(-c2ccc(SCC(=O)NCc3ccc4c(c3)OCO4)nn2)cc1OC	29µM*	?	?	i	?	?
Cc1cc(NCc2ccccn2)n2ncc(-c3ccc(Cl)cc3)c2n1	0.82µM*	?	0.58µM*	i	?	?
CCc1ccc(S(=O)(=O)Nc2ccc(-c3ccc4nnc(C)n4n3)cc2)s1	?	-15%	?	i	-14%	i
COc1ccc(NS(=O)(=O)c2ccc(OC)c(OC)c2)cc1OC	?	2%	-11%	i	1%	21µM*
SMILES	TDP1 cell noCPT	HT1080-NT tox	TDP1 cell CPT	KB-3-1 cytotox	HT1080 IDH1KD tx	KB-V1 MDR tox
COCCNC(=S)N(CCc1c(C)[nH]c2ccc(Cl)cc12)Cc1cccnc1	21µM*	-7%	?	i	-1%	i
COc1ccc(CNC(=O)C2CCN(S(=O)(=O)c3c(C)noc3/C=C/c3cccs3)CC2)cc1	-27%	.	-23%	.	.	.
CCO[C@H](Cc1ccc(OCCc2ccc(OS(C)(=O)=O)cc2)cc1)C(=O)O	0%	.	-6%	.	.	.
Cc1ccn2c(=O)cc(CSc3nnc(C)s3)nc2c1	-6%	.	4%	.	.	.
C(=N\N1CCN(C2c3ccccc3-c3ccccc32)CC1)/c1ccccn1	16µM*	-1%	21µM*	?	-1%	18µM*
CCCCn1c(=O)[nH]c(=O)c2c1nc(-c1ccc(C)c([N+](=O)[O-])c1)n2CC	21µM*	-16%	?	i	-11%	?
COc1ccc(CCNC(=O)c2cc(Cl)nc3ccccc23)cc1	-1%	4%	?	i	1%	i
CC1CCN(S(=O)(=O)c2ccc(NC(=O)Cn3nnc(-c4ccccc4)n3)cc2)CC1	?	?	?	?	?	15µM*
COc1ccc(-n2cccc2/C=C/[N+](=O)[O-])cc1	3.3µM*	-1%	2.3µM*	?	?	?
Cc1ccc(F)cc1-c1nc(NCC2CC2)nc2ccsc12	?	-14%	?	i	-8%	i
Cc1ccc(S(=O)(=O)NCCc2nnc3ccc(SCC(=O)Nc4nc(C)cs4)nn23)cc1	-16%	2%	-29%	i	-2%	i
CCOc1ccc(/C=C/C(=O)Nc2sc3c(c2C(=O)OC)CCC3)cc1	-8%	.	-6%	i	.	i
CCN(c1ccc(C)cc1C)S(=O)(=O)c1nnc(NC(=O)c2ccccc2OC)s1	16µM*	.	?	.	.	.
COc1ccc(-c2ccc(C(=O)NCC3CC3)c3occc23)c(C)c1	?	?	21µM*	i	?	i
CCN(CC)C(=O)CSc1nc(O)c(Cc2ccccc2)c(=O)n1-c1ccc(C)cc1	13µM*	3%	?	i	0%	i
COc1cccc(CN(C)C(=O)c2cc(COc3ccc(-n4cncn4)cc3)on2)c1	18µM*	-14%	21µM*	i	-14%	i
CCN1C(=O)[C@@H]2[C@@H](c3ccc(SC4CCCCC4)c(OC)c3)N3CCCC[C@@]3(C(=O)OC)[C@@H]2C1=O	?	-13%	21µM*	?	?	i

Screens from PubChem BioAssay.
